Laboratory results reported in PubChem BioAssay AID1159580 (chemical genetic matrix, 2015).
Several values for one entry are separate records, joined by “and”; a condition that tells them apart may be missing. Identical values can stand only once. Out of some 5,500 compounds screened, about 2,000 (36%) were called active. About 18% were inconclusive and are not listed. Rule as the data show it: active = normalized growth mostly below about 0.91 (no sharp cut-off); inconclusive = no clear call, values can overlap the other calls; inactive = mostly above about 0.92. This is one part of the list.

Assay: chemical genetic growth profiling, strain panel (AID 1159580);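 also: tested at 20 µM; growth read once vehicle control cultures reached saturation at 30 °C; 1 = growth at the plate median or of vehicle wells; lower values mean less growth of the strain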
Conditions: S. cerevisiae deletion strains, growth OD

Measured: normalized growth

C[C@H]1c2cccc(O)c2C(O)=C2C(=O)[C@]3(O)C(O)=C(C(N)=O)C(=O)[C@@H](N(C)C)[C@@H]3[C@@H](O)[C@@H]21
active: locus YGL248W, strain PDE1, stronger effect = lower value 0.854 | strain wtn01, stronger effect = lower value 0.891
inactive: locus YAL021C, strain ccr4, stronger effect = lower value 0.991 | locus YAL026C, strain drs2, stronger effect = lower value 0.978 | locus YAL030W, strain snc1, stronger effect = lower value 0.976 | locus YBL061C, strain skt5, stronger effect = lower value 0.995 | locus YBR009C, strain hhf1, stronger effect = lower value 0.958 | locus YBR021W, strain FUR4, stronger effect = lower value 0.884 | locus YBR023C, strain chs3, stronger effect = lower value 0.987 | locus YBR171W, strain sec66, stronger effect = lower value 0.956 | locus YBR229C, strain ROT2, stronger effect = lower value 1 | locus YBR231C, strain swc5, stronger effect = lower value 0.979 | locus YBR279W, strain paf1, stronger effect = lower value 0.988 | locus YCL011C, strain gbp2, stronger effect = lower value 0.971 | locus YCL016C, strain dcc1, stronger effect = lower value 1.02 | locus YCL029C, strain bik1, stronger effect = lower value 0.953 | locus YCL069W, strain vba3, stronger effect = lower value 0.956 | locus YCR088W, strain abp1, stronger effect = lower value 0.985 | locus YDL005C, strain med2, stronger effect = lower value 0.998 | locus YDL035C, strain GPR1, stronger effect = lower value 0.963 | locus YDL040C, strain nat1, stronger effect = lower value 0.975 | locus YDL074C, strain BRE1, stronger effect = lower value 0.963 | locus YDL101C, strain DUN1, stronger effect = lower value 0.984 | locus YDL185W, strain tfp1, stronger effect = lower value 0.954 | locus YDL192W, strain arf1, stronger effect = lower value 0.966 | locus YDR001C, strain nth1, stronger effect = lower value 0.984 | locus YDR069C, strain doa4, stronger effect = lower value 0.973 | locus YDR101C, strain arx1, stronger effect = lower value 1.01 | locus YDR137W, strain rgp1, stronger effect = lower value 0.962 | locus YDR159W, strain sac3, stronger effect = lower value 0.951 | locus YDR162C, strain NBP2, stronger effect = lower value 0.978 | locus YDR195W, strain ref2 0.979 | locus YDR297W, strain sur2, stronger effect = lower value 0.991 | locus YDR318W, strain mcm21, stronger effect = lower value 0.961 | locus YDR334W, strain swr1, stronger effect = lower value 0.944 | locus YDR335W, strain msn5, stronger effect = lower value 0.988 | locus YDR388W, stronger effect = lower value 0.98 | locus YDR392W, strain spt3, stronger effect = lower value 0.911 | locus YDR502C, strain sam2, stronger effect = lower value 0.979 | locus YEL003W, strain gim4, stronger effect = lower value 0.978 | locus YEL037C, strain rad23, stronger effect = lower value 0.975 | locus YEL061C, strain CIN8 (second series), stronger effect = lower value 0.971 | locus YEL061C, strain CIN8, stronger effect = lower value 0.984 | locus YER015W, strain faa2, stronger effect = lower value 0.977 | locus YER016W, strain bim1, stronger effect = lower value 1.01 | locus YER110C, stronger effect = lower value 0.965 | locus YER111C, strain swi4, stronger effect = lower value 0.995 | locus YER155C, strain BEM2 (second series), stronger effect = lower value 0.886 | locus YER155C, strain BEM2, stronger effect = lower value 1.01 | locus YER167W, strain BCK2, stronger effect = lower value 0.994 | locus YFR010W, strain ubp6, stronger effect = lower value 0.955 | locus YGL078C, strain dbp3, stronger effect = lower value 0.968 | locus YGL086W, strain mad1, stronger effect = lower value 0.992 | locus YGL167C, strain pmr1, stronger effect = lower value 0.965 | locus YGL173C, strain kem1, stronger effect = lower value 0.975 | locus YGL227W, strain vid30, stronger effect = lower value 0.987 | locus YGL240W, strain doc1, stronger effect = lower value 0.96 | locus YGL253W, strain hxk2, stronger effect = lower value 0.988 | locus YGR135W, strain pre9, stronger effect = lower value 0.923 | locus YGR229C, strain SMI1, stronger effect = lower value 0.983 | locus YGR252W, strain gcn5, stronger effect = lower value 0.93 | locus YHR013C, strain ard1, stronger effect = lower value 1.05 | locus YHR027C, strain rpn1, stronger effect = lower value 0.98 | locus YHR030C, strain SLT2, stronger effect = lower value 0.996 and 1.03 | locus YHR079C, strain IRE1 (second series), stronger effect = lower value 0.978 | locus YHR079C, strain IRE1, stronger effect = lower value 1.03 | locus YHR094C, strain hxt1, stronger effect = lower value 0.987 | locus YHR129C, strain ARP1, stronger effect = lower value 0.994 | locus YHR142W, strain chs7, stronger effect = lower value 0.998 | locus YHR200W, strain rpn10, stronger effect = lower value 0.97 | locus YIL066C, strain RNR3, stronger effect = lower value 0.974 | locus YIL073C, strain SPO22, stronger effect = lower value 0.751 | locus YIL125W, strain kgd1, stronger effect = lower value 0.983 | locus YIR030C, strain dcg1, stronger effect = lower value 0.961 | locus YJL092W, strain hpr5, stronger effect = lower value 0.991 | locus YJL095W, strain BCK1 (second series), stronger effect = lower value 0.979 | locus YJL095W, strain BCK1, stronger effect = lower value 0.929 and 1.03 | locus YJL115W, strain asf1, stronger effect = lower value 0.963 | locus YJL129C, strain trk1, stronger effect = lower value 0.991 | locus YJL134W, strain LCB3, stronger effect = lower value 1 | locus YJL154C, strain vps35, stronger effect = lower value 0.983 | locus YJL164C, strain tpk1, stronger effect = lower value 0.976 | locus YJL166W, strain qcr8, stronger effect = lower value 0.944 | locus YJL168C, strain set2, stronger effect = lower value 0.985 | locus YJL187C, strain SWE1 (second series), stronger effect = lower value 0.97 | locus YJR043C, strain POL32, stronger effect = lower value 0.958 | locus YJR066W, strain TOR1, stronger effect = lower value 0.928 | locus YKL009W, strain mrt4, stronger effect = lower value 0.967 | locus YKL068W, stronger effect = lower value 0.986 | locus YKL085W, strain MDH1 (second series), stronger effect = lower value 0.972 | locus YKL085W, strain MDH1, stronger effect = lower value 0.972 | locus YKL160W, strain elf1, stronger effect = lower value 0.992 | locus YKL190W, strain CNB1, stronger effect = lower value 0.988 | locus YKR001C, strain vps1, stronger effect = lower value 0.942 | locus YKR026C, strain gcn3, stronger effect = lower value 0.972 | locus YKR091W, strain srl3, stronger effect = lower value 0.985 | locus YLL001W, strain dnm1, stronger effect = lower value 0.974 | locus YLL026W, stronger effect = lower value 0.991 | locus YLL041C, strain sdh2, stronger effect = lower value 0.973 | locus YLR027C, strain aat2, stronger effect = lower value 0.998 | locus YLR039C, strain RIC1, stronger effect = lower value 0.971 | locus YLR058C, strain SHM2, stronger effect = lower value 0.976 | locus YLR102C, strain apc9, stronger effect = lower value 0.968 | locus YLR113W, strain HOG1, stronger effect = lower value 1.08 | locus YLR221C, strain rsa3, stronger effect = lower value 0.962 | locus YLR258W, strain gsy2, stronger effect = lower value 0.978 | locus YLR262C, strain YPT6 (second series), stronger effect = lower value 0.936 | locus YLR262C, strain YPT6, stronger effect = lower value 0.967 | locus YLR268W, strain sec22, stronger effect = lower value 0.955 | locus YLR320W, strain mms22, stronger effect = lower value 0.944 | locus YLR330W, strain CHS5, stronger effect = lower value 0.979 | locus YLR342W, strain FKS1 (second series), stronger effect = lower value 0.859 | locus YLR342W, strain FKS1, stronger effect = lower value 0.977 | locus YLR357W, strain rsc2, stronger effect = lower value 0.911 | locus YLR370C, strain arc18, stronger effect = lower value 0.982 | locus YLR371W, strain rom2, stronger effect = lower value 0.963 | locus YLR384C, strain iki3, stronger effect = lower value 1 | locus YLR418C, strain cdc73, stronger effect = lower value 0.91 | locus YML016C, strain PPZ1, stronger effect = lower value 0.979 | locus YML032C, strain rad52, stronger effect = lower value 0.984 | locus YML120C, strain ndi1, stronger effect = lower value 0.97 | locus YML124C, strain tub3, stronger effect = lower value 0.993 | locus YMR058W, strain fet3, stronger effect = lower value 0.947 | locus YMR078C, strain ctf18, stronger effect = lower value 0.963 | locus YMR125W, strain sto1, stronger effect = lower value 0.958 | locus YMR129W, stronger effect = lower value 0.989 | locus YMR205C, strain PFK2, stronger effect = lower value 0.992 | locus YMR223W, strain ubp8, stronger effect = lower value 0.922 | locus YMR231W, strain pep5, stronger effect = lower value 0.989 | locus YMR307W, strain GAS1, stronger effect = lower value 1.08 | locus YNL067W, strain RPL9B, stronger effect = lower value 0.939 | locus YNL071W, strain lat1, stronger effect = lower value 0.975 | locus YNL183C, strain NPR1, stronger effect = lower value 0.987 | locus YNL209W, strain ssb2, stronger effect = lower value 0.985 | locus YNL233W, strain BNI4, stronger effect = lower value 0.939 | locus YNL248C, strain rpa49, stronger effect = lower value 0.95 | locus YNL250W, strain rad50, stronger effect = lower value 0.966 | locus YNL271C, strain bni1, stronger effect = lower value 0.981 | locus YNL298W, strain CLA4, stronger effect = lower value 0.969 | locus YNL307C, strain MCK1, stronger effect = lower value 0.973 | locus YNL322C, strain KRE1 (second series), stronger effect = lower value 0.969 | locus YNL322C, strain KRE1, stronger effect = lower value 0.991 | locus YNR049C, strain mso1, stronger effect = lower value 0.984 | locus YNR052C, strain pop2, stronger effect = lower value 0.979 | locus YOL012C, strain htz1 1.14 | locus YOL147C, strain pex11, stronger effect = lower value 0.988 | locus YOR001W, strain rrp6, stronger effect = lower value 0.923 | locus YOR061W, strain CKA2, stronger effect = lower value 0.993 | locus YOR069W, strain VPS5, stronger effect = lower value 0.998 | locus YOR070C, strain gyp1, stronger effect = lower value 0.99 | locus YOR080W, strain dia2, stronger effect = lower value 0.982 | locus YOR083W, strain WHI5, stronger effect = lower value 1 | locus YOR106W, strain vam3, stronger effect = lower value 0.965 | locus YOR136W, strain idh2, stronger effect = lower value 0.98 | locus YOR144C, strain elg1, stronger effect = lower value 0.995 | locus YOR184W, strain ser1, stronger effect = lower value 0.939 | locus YOR231W, strain MKK1, stronger effect = lower value 1.06 | locus YOR265W, strain rbl2, stronger effect = lower value 0.992 | locus YOR270C, strain vph1, stronger effect = lower value 0.943 | locus YOR290C, strain snf2, stronger effect = lower value 1 | locus YOR316C, strain cot1, stronger effect = lower value 0.973 | locus YPL051W, strain arl3, stronger effect = lower value 0.993 | locus YPL055C, strain LGE1, stronger effect = lower value 0.866 | locus YPL078C, strain atp4, stronger effect = lower value 0.999 | locus YPL106C, strain sse1, stronger effect = lower value 0.912 | locus YPL240C, strain hsp82, stronger effect = lower value 0.984 | locus YPL241C, strain CIN2, stronger effect = lower value 0.998 | locus YPL256C, strain CLN2, stronger effect = lower value 1.05 | locus YPR119W, strain clb2, stronger effect = lower value 0.98 | locus YPR141C, strain kar3, stronger effect = lower value 0.965 | locus YPR163C, strain tif3, stronger effect = lower value 0.985 | locus YPR167C, strain met16, stronger effect = lower value 0.982
